Test results published in PubChem BioAssay (NCI).
About 83,000 compounds went through this panel and 20% of them were active in at least one assay; those are over-represented in the sample as a whole.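 How to read the values: 0–100, growth inhibition (40 = 60% inhibited); 0, no net growth; -100 to 0, cell death (-40 = 40% of starting cells died; -100 = all dead).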 Values without a mark were called inactive. The source made the active and inactive calls. How the source made its calls: active means growth percent below 10; inactive means the rest.

How the values were obtained:
Test in all cases: NCI-60 one-dose screen, 48 h (100 = growth as untreated, 0 = no growth, -100 = all killed)
Settings in all cases: 10 µM
[1] = system: NCI-H23 lung
[2] = system: NCI-H226 lung
[3] = system: NCI-H322M lung
[4] = system: HOP-62 NSCLC
[5] = system: NCI-H460 lung
[6] = system: HOP-92 NSCLC
[7] = system: NCI-H522 lung
[8] = system: A549/ATCC NSCLC
[9] = system: 786-0 renal
[10] = system: COLO 205 colon
[11] = system: DU-145 prostate
[12] = system: K-562 leukemia
[13] = system: MALME-3M melanoma
[14] = system: MDA-MB-231 breast
[15] = system: RXF 393 renal
[16] = system: SF-268 CNS
[17] = system: SF-295 CNS
[18] = system: SF-539 CNS
[19] = system: UACC-257 melanoma
[20] = system: M14 melanoma

| SMILES | growth [1] | growth [2] | growth [3] | growth [4] | growth [5] | growth [6] | growth [7] | growth [8] | growth [9] | growth [10] | growth [11] | growth [12] | growth [13] | growth [14] | growth [15] | growth [16] | growth [17] | growth [18] | growth [19] | growth [20] |
| --- | --- | --- | --- | --- | --- | --- | --- | --- | --- | --- | --- | --- | --- | --- | --- | --- | --- | --- | --- | --- |
| Cn1c([N+](=O)[O-])cnc1/C=C1\Oc2ccc(Br)cc2C1=O | -9.69% (active) | -38.1% (active) | -10.5% (active) | -23.7% (active) | -35% (active) | -32% (active) | -49.4% (active) | -24.8% (active) | -52.9% (active) | -42.1% (active) | -57.9% (active) | -0.493% (active) | -53.4% (active) | -14.8% (active) | -59% (active) | -16.9% (active) | 11.2% | -59.5% (active) | -38.5% (active) | -35% (active) |
| CCNC1(NC#N)CCCCC1 | 102% | 95.6% | 113% | 109% | 113% | 85% | 123% | 91.4% | 100% | 111% | 123% | 115% | 113% | 107% | 108% | 112% | 97.7% | 105% | 85.1% | 99% |
| Cc1ccc(-n2nnc3c(sc4ccccc43)c2=O)cc1 | 70.3% | 46.9% | 38.8% | 31.6% | 18.3% | 6.27% (active) | 58.6% | 35.3% | 24.4% | 44% | 33.7% | 80.3% | 68.1% | 40.9% | 59.9% | 39.8% | 27.3% | 57.2% | 83% | 83.1% |
| CC(=O)c1c(O)cc2c3c1OC(C)(C)C1CCC(C)(CC31)O2 (stereo not given) | 100% | 85.8% | 98% | 106% | 108% | 92% | 102% | 98.1% | 104% | 92.3% | 104% | 90.1% | 93.8% | 106% | 94.8% | 98.3% | 90.2% | 89.8% | 126% | 92.2% |
| Cc1noc(C)c1-c1ccc2nc(NC(=O)[C@H]3CCN(C#N)C3)cn2c1 | 76.1% | 91.1% | 99.3% | 92.8% | 98.7% | 67.3% | 25.2% | 94.6% | 78.6% | 82.6% | 89.7% | 40.5% | 75.6% | 68.2% | 83.4% | 91.3% | 97% | 82.3% | 82.1% | 77.9% |
| CCn1nc(-c2ccc(C(=O)OC)cc2)nc2c(=O)n(C)c(=O)nc1-2 | 104% | 33.5% | 45.4% | -1.34% (active) | 47.8% | -13.1% (active) | 77% | 35.8% | -18.7% (active) | 87.2% | 77.6% | 80.9% | 29.1% | 15.8% | 13.9% | 60.7% | 36.8% | 2.03% (active) | 105% | 78.3% |
| COc1ccc(-c2[nH]ncc2-c2cc(OC)c(OC)c(OC)c2)cc1 | 24.9% | 58.7% | 21.8% | 35.6% | 4.05% (active) | -10.4% (active) | -36.8% (active) | 18% | 3.72% (active) | -72.4% (active) | -23.9% (active) | 6.11% (active) | 57.2% | 4.38% (active) | 0.469% (active) | 16% | -1.07% (active) | -28.1% (active) | 42.6% | 4.51% (active) |
| CNC(=S)Sc1ccc([N+](=O)[O-])cc1[N+](=O)[O-] | 83.5% | 78.9% | 99.1% | 83% | 102% | 23.6% | -57.7% (active) | 80.8% | 93.9% | -35.1% (active) | 38.1% | 7.74% (active) | 87.1% | 50.8% | 97.4% | 94.2% | 95.1% | 25.9% | 62.5% | 24.3% |
